± gives the standard deviation of the averaged measurements.
Tests used:
DLD1 [1] = test: cell viability (CellTiter-Glo) relative to plate median (fraction of plate median); higher = more viable cells; details: 5 µM; treatment time 24 h; reporter: 7TFP
In short: (§1)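 Per-well firefly luciferase or CellTiterGlo luminescence, normalised to the plate median, is what is reported. It was measured in colorectal cancer cells with stable lentiviral TCF/Wnt firefly luciferase reporters after a 24 h treatment with library compounds at a final 5 µM. The mean of two independent replicates is given.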

HCT116 = test: as above; details: 5 µM; treatment time 24 h; reporter: TCF4/Wnt
In short: as §1

SW480 [2] = test: as above; details: 5 µM; treatment time 24 h; reporter: 7TFP
In short: as §1

DLD1 [3] = test: TCF/Wnt firefly luciferase reporter signal relative to plate median (fraction of plate median); higher = higher Wnt reporter signal; details: 5 µM; treatment time 24 h; reporter: 7TFP
In short: as §1

SW480 [4] = test: as above; details: 5 µM; treatment time 24 h; reporter: 7TFP
In short: as §1

SMILES	cell viability (DLD1 [1])	cell viability (HCT116)	cell viability (SW480 [2])	TCF/Wnt firefly luciferase reporter signal (DLD1 [3])	TCF/Wnt firefly luciferase reporter signal (SW480 [4])
C/C=C\C(=O)O[C@@H]1C[C@H]2O[C@@H]3C=C(C)C(=O)C[C@]3(C)[C@]1(C)[C@]21CO1 [Trichothecin]	0.922 ± 0.018	0.807 ± 0.025	0.945 ± 0.023	0.733 ± 0.1	0.832 ± 0.067
C[C@@H]1CC[C@H]2[C@@H](C)C(=O)O[C@@H]3O[C@@]4(C)CC[C@@H]1[C@]32OO4	1.04	1.09 ± 0.14	1.145 ± 0.0071	1 ± 0.023	0.984 ± 0.066
CC(=O)O[C@@H]1CC[C@@]2(C)[C@@H](CC[C@@H]3[C@@H]2CC[C@]2(C)C(=O)CC[C@@H]32)C1	1.025 ± 0.0071	0.924 ± 0.28	1.01 ± 0.04	1.15 ± 0.035	1.08 ± 0.099
CC(=O)Oc1ccc(/C=C/c2cc(OC(C)=O)cc(OC(C)=O)c2)cc1	1.05 ± 0.042	1.02 ± 0.014	1.09 ± 0.021	1.14 ± 0.26	1.17 ± 0.078
COC(=O)[C@]1(C)CC[C@]2(C)CC[C@]3(C)C4=CCc5c(cc(O)c(O)c5C)[C@]4(C)CC[C@@]3(C)[C@@H]2C1	0.9465 ± 0.0078	1.045 ± 0.0071	1.005 ± 0.0071	1.03 ± 0.054	1.11 ± 0.014
CC(=O)O[C@H]1CC[C@@]2(C)[C@H](CC[C@@H]3[C@@H]2CC[C@]2(C)[C@@H](C4=CC(=O)OC4)[C@@H](OC(C)=O)C[C@]32O)C1	0.633 ± 0.0092	0.723 ± 0.06	0.82 ± 0.086	0.277 ± 0.1	0.592 ± 0.088

From the supplement of paper PMC6522484
